Experimental data published in paper PMC5540273 (PLoS ONE, 2017).

Tests used:
Conditions in all cases: concentration: 1 μM,replicates: in singlicate; n = 1
ZAK = system: ZAK
ZAP70 = system: ZAP70
p38-alpha = system: T1, p38-alpha
T1 construct: gene MAPK14

p38-beta = system: T2, p38-beta
T2 construct: gene MAPK11

p38-delta = system: p38-delta
p38-gamma = system: T3, p38-gamma
T3 construct: gene MAPK12
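Note: KINOMEscan kinase panel screen.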

SMILES	%Inh (ZAK) [%]	%Inh (ZAP70) [%]	%Inh (p38-alpha) [%]	%Inh (p38-beta) [%]	%Inh (p38-delta) [%]	%Inh (p38-gamma) [%]
c1ccc(Oc2ccc(Nc3ccnc4ccc(-c5ccccn5)cc34)cc2)cc1 [GW407034]	53	0	0	4	19	0
O=c1[nH]cc(-c2ccc(O)cc2)c2sc(-c3ccncc3)cc12 [GSK1033723]	1	0	0	0	0	26
O=C(Nc1n[nH]c2cc(-c3ccco3)ccc12)C1CC1 [SB-737447]	0	0	0	0	3	26
COc1cc2nccc(Nc3ccc(Oc4ccccc4)cc3)c2cc1OC.Cl [GI261656]	55	0	0	0	20	0
FC(F)(F)c1cc(Br)cc(Nc2nccc(-c3cnn4ncccc34)n2)c1 [GW810578]	16	0	0	0	0	41
Cc1ccc(C(=O)Nc2ccc(Oc3ccc4nc(NC(=O)C5CC5)cn4c3)c(F)c2)c(=O)n1-c1ccccc1	96.1	0	0	0	0	34
Cn1ccc2ncnc(Oc3ccc(NC(=O)Nc4cnn(C(C)(C)C)c4)c(Cl)c3)c21	0	6	91.6	28	3	24
Cc1ccn2nc(-c3ccc(F)cc3)c(-c3ccncc3)c2c1.Cl [GW457859]	0	0	99.7	18	52	30
COC(=O)c1cccc(NC(=O)NC2CCN(c3ccnc(Nc4cc(OC)c(OC)c(OC)c4)n3)C2)c1 (stereo not drawn) [GSK1379767]	3	17	37	0	22	0
CN(c1cccc(CNc2nc(Nc3ccc4c(c3)CC(=O)N4)ncc2C(F)(F)F)c1)S(C)(=O)=O	0	0	0	0	11	9
O=C(NOCC1CC1)c1cc(Br)c(F)c(F)c1Nc1ccc(I)cc1Cl	0	0	0	1	35	0
NC(=O)Nc1sc(-c2ccc(F)cc2)cc1C(N)=O [GW789449]	21	5	6	0	0	16
COc1cccc(C2=C(Nc3cccc(Cl)c3)C(=O)NC2=O)c1 [SB-341556]	16	1	0	0	11	0
COc1cc2ncn(-c3cc(OCC4CCCCC4)c(C(N)=O)s3)c2cc1OC [GSK204559]	7	0	0	0	28	0
CC(=O)Nc1nc2cnc(Nc3cc(NC(=O)c4cccc(CC(C)(C)C#N)c4)ccc3C)nc2s1	0	5	100	100	43	74
COC(=O)Nc1nc2cc(Oc3ccc(NC(=O)Nc4cc(C(F)(F)F)ccc4Cl)cc3)ccc2[nH]1.Cl [GW697465]	98.4	0	83	45	48	0
C[C@@H](Oc1cc(-n2cnc3cc(-c4ccncc4)ccc32)sc1C(N)=O)c1ccccc1Cl [GSK479719]	0	15	71	0	14	0
C[C@@H](Oc1cc(-n2cnc3ccc(-c4ccncc4)cc32)sc1C(N)=O)c1ccccc1Cl [GSK483724]	21	61	1	0	39	0
O=C(Nc1cccc(Oc2ccc3nccn3n2)c1)Nc1cccc(C(F)(F)F)c1	97.8	3	17	12	0	19

SMILES	%Inh (ZAK) [%]	%Inh (ZAP70) [%]	%Inh (p38-alpha) [%]	%Inh (p38-beta) [%]	%Inh (p38-delta) [%]	%Inh (p38-gamma) [%]
C[C@@H](Oc1cc(-n2cnc3cc(-c4cnn(C)c4)ccc32)sc1C(N)=O)c1ccccc1Cl [GSK580432]	6	0	0	0	0	0
Cn1cc(-c2cccc3c(N)c(C(N)=O)nnc23)cn1	0	9	2	16	6	27
CS(=O)c1ccc(-c2coc3ccc(-c4n[nH]c(=O)o4)cc23)cc1 (stereo not drawn)	0	1	10	9	0	0
O=C(Nc1ccc(Oc2ccc3nc(NC(=O)C4CC4)cn3n2)c(F)c1)c1cccn(-c2ccccc2)c1=O	77	0	4	9	0	87
CC(C(=O)NC1CCN(c2ccnc(Nc3ccc(F)cc3)n2)C1)c1ccc(Cl)cc1 (stereo not drawn) [GSK1379713]	5	0	8	0	5	0
NC(=O)c1ccc(-c2cc3ncnc(SCC(=O)O)c3s2)cc1	0	0	0	2	24	0
COc1cccc(CNC(=O)NC2CCN(c3ccnc(Nc4cc(OC)c(OC)c(OC)c4)n3)C2)c1 (stereo not drawn) [GSK1379765]	26	43	12	0	44	1
Cc1ccc(CC(=O)N2CCc3cc(-c4cn(C)c5ncnc(N)c45)ccc32)cc1 [GSK2634758]	21	0	0	0	8	0
C[C@@H]1CNc2c(sc3ccc4nc(-c5ccc(O)cc5)ccc4c23)C(=O)N1	0	0	5	33	30	2
CS(=O)(=O)Nc1ccc(-c2ccnc3[nH]ccc23)cc1 [GSK993273]	13	0	0	0	48	41
Cc1ccc2c(-c3ccnc(Nc4ccc(C(F)(F)F)cc4)n3)cnn2n1 [GW819776]	0	15	0	0	0	44
Cl.Nc1n[nH]c2cc(-c3ccccn3)ccc12 [GSK2189892]	14	0	0	0	22	4
O=C(Nc1ccccc1)c1cccc(Oc2ccc3nccn3n2)c1	0	0	0	0	0	3
O=C(NCC1CC1)c1ccc(-c2cc(C(=O)NC3CC3)ccc2F)cc1 [GW810445]	0	0	55	0	0	29
Cn1ccc2ncnc(Oc3ccc(NC(=O)Nc4cccc(C(F)(F)F)c4)c(Cl)c3)c21	14	0	0	44	35	10
OCCn1cc(-c2cnc3nnn(Cc4ccc5ncccc5c4)c3n2)cn1	0	0	0	20	0	0
CCn1c(-c2nonc2N)nc2cncc(CNC3CCNCC3)c21.Cl [SB-747651]	7	32	0	0	44	10
CN(c1ccccc1CNc1nc(Nc2ccc3c(c2)CC(=O)N3)ncc1C(F)(F)F)S(C)(=O)=O	0	0	0	0	56	0
